Calls of active or inactive are those of the source. The calls were made as follows: active = hit-call score of the fitted dose curve at least 0.9, where 1 is the maximum; inactive = score below 0.9.
read-out: MYC, MYC (gene 4609); test: LTEA_HepaRG_MYC: Life Technologies and Expression Analysis (LTEA) Assay for MYC using HepaRG (AID 2283518); conditions: mRNA level, 48 h; actives raise or lower the signal
Procedure: LTEA_HepaRG is a cell based, multiplexed-readout assay that uses HepaRG, a human liver cell line, with measurements taken at 48 hours after chemical dosing on a 96-well plate.LTEA_HepaRG_MYC is one of 102 assay component(s) measured in the LTEA HepaRG cell culture assay. It is a marker of Cell proliferation, survival, death.Data from the assay component LTEA_HepaRG_MYC was analyzed into 1 endpoint. This assay endpoint, LTEA_HepaRG_MYC, was analyzed with bidirectional fitting relative to DMSO as the negative control and baseline of activity. Using a type of inducible reporter, measures of mRNA induction for gain or loss-of-signal activity can be used to understand regulation of transcription factor activity. To generalize the intended target to other relatable targets, this assay endpoint is annotated to the dna binding intended target family, where the subfamily is basic helix-loop-helix leucine zipper.
A total of 1060 chemcials from the ToxCast library were tested in eight-point concentration-response experiments. Cell culture and cytotoxicity assays were conducted at Thermo Fisher Scientific's Custom Services facility (Madison, WI). A single lot of human HepaRG cells (Thermo Fisher Scientific, Frederick, MD) was used for the cell culture experiments. 96-well format collagen type I coated plates of human HepaRG cells were prepared using established methods. Briefly, cryopreserved HepaRG cells were thawed, plated at a density of approximately 100,000 cells/well in HepaRG Thaw, Plate, and General Purpose media (HPRG770, Thermo Fisher Scientific), and incubated for 48 hours. 0.5% DMSO was selected as vehicle control to balance the requisite need of DMSO in HepaRG cultures to maintain differentiation (for example, baseline metabolism, proportions of hepatocytes vs. cholangiocytes), while enabling further hepatic receptor pathway activation (for example, PXR and CAR) in response to chemical exposure. 48 hours after plating, the culture medium was replaced with HepaRG Serum-Free Incudtion Media. Cells were exposed to each test chemical in duplicate and maintained in CO2 incubators for another 48 hours. Chemical plates were thawed to room temperature and 200x concentrations of treatment groups were prepared. 8-point conentration-reponse curves were made with the highest exposure at 100 uM, followed by half-log dilutions, all in 0.5% DMSO. Each test plate contained variouse controls, induction positive controls (1mM phenobarbital), cytotoxicity positive controls ([…] aflatoxin B1), vehicle controls (0.5% DMSO), and total lysis controls (0.5% DMSO). Cell morphology images were taken using an Essen IncuCyte FLR automated microscope, with six 96-well plates imaged in about 24 minutes. Images were captured and exported and JPEG files. Spent culture media was transfered to black-well plates for the LDH assay, and remaining media was sorted at -80 C for later use. Cells were treated with RLT buffer and frozen until shipped for gene expression analysis. Total RNA was isolated from the cell suspension in 75 uL of Buffer RLT (Qiagen, Germantown, MD 20874) by Quintiles/Expression Analysis (Durham, NC) using a custom isolation procedure. Total RNA from each plate well was transferred to a preamplification plate. Fluidigm's 96.96 Dynamic ArrayTM (Fluidigm, Amsterdam, the Netherlands) technology was used for gene expression analyses by quantitative reverse transcription polymerase chain reaction (qRT-PCR, performed by Quintiles/Expression Analysis, Durham, NC)89. Standard TaqManTM Assays (Applied Biosystems/ThermoFisher Scientific, Foster City, CA) were used to assess the expression of 93 genes selected based on their selectivity and sensitivity to important hepatic receptors known to be modulated by environmental chemicals; importance in human hepatocyte functionality; and hepatotoxicity. […]

SMILES | outcome | AC50
O=[N+]([O-])C(Br)(CO)CO | inactive | –
OCCCBr | inactive | –
Clc1ccc(C(c2ccc(Cl)cc2)C(Cl)Cl)cc1 | inactive | –
OCCCl | inactive | –
CCCCCCCCCCCCCN1CC(C)OC(C)C1 (stereo not given) | inactive | –
CCNS(=O)(=O)C(F)(F)C(F)(F)C(F)(F)C(F)(F)C(F)(F)C(F)(F)C(F)(F)C(F)(F)F | inactive | –
CC(C)(C)C(O)(CCc1ccc(Cl)cc1)Cn1cncn1 (stereo not given) | – | 50 µM (active)
CN(C)C(=O)Nc1ccc(Cl)cc1 | inactive | –
CCCSC(=O)N(CCC)CCC | inactive | –
CS(=O)(=O)NC(=O)c1cc(Oc2ccc(C(F)(F)F)cc2Cl)ccc1[N+](=O)[O-] | inactive | –
COc1cc(C=O)cc2c1[C@H](COC(N)=O)[C@]1(OC(C)=O)ON2C[C@H]2[C@@H]1N2C(C)=O | inactive | –
CCC[CH2][Sn]([Cl])([CH2]CCC)[CH2]CCC | inactive | –
c1ccc(NNc2ccccc2)cc1 | inactive | –
CC(O)CCO (stereo not given) | inactive | –
Oc1ccccc1Cl | inactive | –
[Cl-].[Cl-].[Hg+2] | inactive | –
CCCCCOC(=O)c1ccccc1C(=O)OCCCCC | inactive | –
CN(C)[C@@H]1C(=O)C(C(N)=O)=C(O)[C@@]2(O)C(=O)C3=C(O)c4c(O)cccc4[C@@](C)(O)[C@H]3C[C@@H]12 | inactive | –
COC(=O)Nc1nc2ccccc2[nH]1 | inactive | –
ClC1=C(Cl)[C@]2(Cl)[C@H]3[C@H]([C@@H]4C=C[C@H]3C4)[C@@]1(Cl)C2(Cl)Cl | – | 50 µM (active)

SMILES | outcome | AC50
Nc1ccc([N+](=O)[O-])cc1 | inactive | –
c1ccc(C2CO2)cc1 (stereo not given) | inactive | –
C[N+](C)(C)CC1CO1 (stereo not given) | inactive | –
CCOC(=O)[C@]1(c2ccccc2)Oc2ccccc2[C@@H]1N | – | 89.5 µM (active)
O=C(Oc1ccc(Br)cc1)N1CCN2CCC1CC2 | inactive | –
[O-][Cl+]O | inactive | –
C[C@]12C=CC3=C4CCC(=O)C=C4CC[C@H]3[C@@H]1CC[C@@H]2O | inactive | –
Nc1ccc(N=Nc2ccccc2)cc1 | inactive | –
N#CC(Br)Br | inactive | –
CCN(CC)N=O | inactive | –
COC(=O)c1ccccc1N | inactive | –
COP(=S)(OC)SCN1C(=O)c2ccccc2C1=O | inactive | –
CC(C)COC(=O)c1ccccc1C(=O)OCC(C)C | inactive | –
CC(C)(OOC(C)(C)c1ccccc1)c1ccccc1 | inactive | –
Nc1ccc(Cc2ccc(N)cc2)cc1 | inactive | –
O=C(N[C@H](c1ccccc1)[C@@H]1CN2CCC1CC2)c1c(Cl)ccc(C(F)(F)F)c1Cl | – | 68.4 µM (active)
CN(C)c1ccccc1 | inactive | –
CC(C)(O)c1cnn2c(-c3ccc(F)c(-c4c(F)cccc4C#N)c3)cnc2n1 | inactive | –
CO[C@@H]1[C@H](OC(=O)NC(=O)CCl)CC[C@]2(CO2)[C@H]1[C@@]1(C)O[C@@H]1CC=C(C)C | inactive | –
Cc1cccc(N)c1N | inactive | –
